Source: PubChem (National Center for Advancing Translational Sciences (NCATS))
A selection: hits, their analogues and other compounds. The true share with any hit is near 8%.
MARV entry inh: Marburg virus entry inhibition | actives 1.8% (n = 300,000) | Marburg virus pseudotyped entry inhibition, cell reporter | Potency, µM (titrated, usually from 37.8 µM), usual class: inhibitors; calls by dose curve; tested in HEK293 cells
Lassa entry inh: inhibitors of Lassa virus binding or cell entry | actives 1.2% (n = 300,000) | AID 540256 | Lassa virus pseudotype entry inhibition, cell reporter | Potency, µM (doses to about 37.9 µM), actives largely listed as inhibitors; calls by dose curve; tested in HEK293 cells; also: nearly all actives have a fitted effect of over 50% in size
FMDV antiviral: antivirals against foot and mouth disease virus; FMDV antiviral cell-based qHTS; Potency, µM (titrated, usually from 57.9 µM), most hits filed as inhibitors; actives 1.2% (n = 410,000); calls by dose curve; tested in HEK293T cells; also: read-out not given here; nearly all actives have a fitted effect of over 45% in size
HCMV inh: inhibitors of human cytomegalovirus. HFF cells, HCMV-luciferase reporter, 72 h; active compounds read low. activity change, negative = inhibition, % at 57.5 µM. actives 4.5% (n = 410,000). AID 1259415; in the data active = activity change below about -60%; inconclusive = no clear call, values can overlap the other calls; inactive = above about -39%
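After 16 h attachment at 37C, HFF cells received test compound and HCMV-luciferase (1 PFU/cell); reporter luminescence read 72 h later, data normalized against buffer-only and known inhibitor Salinomycin.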
HCV inhibitor: blocks hepatitis C virus; Huh7.5.1 HCVcc-Cre infection, luciferase reporter, 44 h; AID 651820; actives 3.4% (n = 340,000); Potency, µM (doses to about 41.8 µM), actives largely listed as inhibitors; active = well fitted inhibition curve with a large enough effect; inconclusive = small, poorly fitted or top-dose-only effect, or another doubt; inactive = no such curve, though single readings can be large or run the other way
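Luciferase read-out (15 sec integration) after a 15 min room-temperature substrate step quantifies HCVcc-Cre infection. Cells, 1,000 per well, had compound added 4 h post-plating, then virus at ~0.5 moi, and were cultured 44 h.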
SARS PLP yeast: blocks SARS-CoV papain-like protease in a yeast assay; Potency, µM (top dose mostly 32.9 µM), most hits filed as activators; AID 485353; actives 0.19% (n = 330,000); S. cerevisiae expressing SARS-CoV PLpro, growth rescue; calls by dose curve; also: nearly all actives have a fitted effect of over 55% in size
Of the large screens only hits and unclear results are named; the others gave an inactive call.

CCc1ccc(NC(=O)NNC(=O)c2ccc3ccccc3c2O)cc1	HCMV inh -82 (no result: MARV entry inh, Lassa entry inh)
Cc1c(/C=N/NC(=O)c2cccs2)c2ccccc2n1Cc1ccccc1Cl	MARV entry inh 2.9µM, Lassa entry inh 4.1µM, HCMV inh -81, HCV inhibitor inconclusive
COc1ccc(C2=NOC(Cn3c(Cc4ccc(Cl)cc4)nc4c3c(=O)n(C)c(=O)n4C)C2)cc1 (stereo not drawn)	HCV inhibitor 1.4µM
COc1cccc(/C=N/NC(=O)c2ccc(=O)n(C)c2)c1O	MARV entry inh inconclusive, Lassa entry inh inconclusive, SARS PLP yeast inconclusive
CCCc1nn(C)c(C(=O)Nc2cccc(Cl)c2)c1Cl	HCMV inh -64, HCV inhibitor inconclusive
COc1ccc2c(/C=N/NS(=O)(=O)c3ccc(C)cc3)c[nH]c2c1	HCV inhibitor inconclusive
CCc1ccccc1NC(=O)c1ncoc1-c1ccco1	none (no result: MARV entry inh, HCV inhibitor, SARS PLP yeast)
O=C(N/N=C/c1cc(Br)c(O)c(Br)c1O)c1cccnc1	HCV inhibitor inconclusive (no result: MARV entry inh, Lassa entry inh)
COc1ccc(-n2c(/C=C/c3ccc(O)cc3)nc3ccccc3c2=O)cc1	FMDV antiviral inconclusive, HCMV inh inconclusive, HCV inhibitor inconclusive (no result: MARV entry inh, Lassa entry inh)
CC1(C)CC(NC(=O)C2=C(C(=O)NC3CC(C)(C)NC(C)(C)C3)CCCC2)CC(C)(C)N1	none (no result: Lassa entry inh, FMDV antiviral, HCMV inh, HCV inhibitor, SARS PLP yeast)
COc1ccc2c(c1)CC/C(=C\c1ccc(OC)c(Cn3nc(C)cc3C)c1)C2=O	MARV entry inh inconclusive, Lassa entry inh inconclusive, FMDV antiviral inconclusive, HCV inhibitor 4µM
O=[As](O)(O)c1ccc(N=Nc2ccc(O)cc2)cc1	HCMV inh -80 (no result: MARV entry inh, Lassa entry inh)
COc1cccc(CNC(=O)C2CCC(CNc3nc(=S)[nH]c4ccccc34)CC2)c1 (stereo not drawn)	HCV inhibitor 2µM (no result: Lassa entry inh)
O=C(N/N=C/c1cccnc1)c1ccc(O)cc1	Lassa entry inh inconclusive
COc1ccc2c(c1)C(=O)[C@@H](OC(=O)NS(=O)(=O)c1ccc(F)cc1)[C@H](c1ccc(OC)c(Br)c1)O2	Lassa entry inh inconclusive (no result: FMDV antiviral, HCMV inh, HCV inhibitor, SARS PLP yeast)
CCn1nc(C)c(CN2CCc3c([nH]c4ccccc34)C2c2ccc(F)c(OC)c2)c1C (stereo not drawn)	MARV entry inh inconclusive, HCMV inh -76, HCV inhibitor inconclusive
Cn1c(COc2ccccc2)nnc1SCCSc1nnc(COc2ccccc2)n1C	HCMV inh -65, HCV inhibitor inconclusive
CCn1cc(S(=O)(=O)c2ccccc2)c(=O)c2cc(F)c(N3CCCCCC3)cc21	HCMV inh inconclusive (no result: MARV entry inh, HCV inhibitor, SARS PLP yeast)
Cn1c(/N=C/c2c(O)ccc3ccccc23)nc2ccccc21	HCMV inh -85, SARS PLP yeast inconclusive
O=C(NN=Cc1c(O)ccc2ccccc12)c1ccncc1	MARV entry inh 3.2µM, Lassa entry inh 3.2µM, HCMV inh -100, HCV inhibitor inconclusive (no result: SARS PLP yeast)
CCOC(=O)c1sc(NC(=O)CSC(=S)N2CCN(C)CC2)nc1C	MARV entry inh inconclusive, HCV inhibitor 13µM
O=C(NCCCn1ccnc1)Nc1ccc(Cl)c(Cl)c1	HCMV inh -106
O=C(Cc1c(Cl)cccc1Cl)Nc1ccncc1	none (no result: MARV entry inh, Lassa entry inh)
CCCCn1c2nc3ccccc3nc2c2c(=O)n(C(C)CC)cnc21 (stereo not drawn)	MARV entry inh inconclusive
CCOc1ccc(NC(=O)C(=O)NCCCn2ccnc2)cc1	none (no result: FMDV antiviral)
CN1CCN(C(=O)CN2C(=O)NC(C)(c3ccc4ccccc4c3)C2=O)CC1 (stereo not drawn)	HCMV inh inconclusive
CC(Sc1ncc(S(=O)(=O)c2ccc(C(C)C)cc2)c(N)n1)C(=O)Nc1ccccc1 (stereo not drawn)	Lassa entry inh inconclusive, FMDV antiviral inconclusive, HCMV inh -74 (no result: MARV entry inh, HCV inhibitor, SARS PLP yeast)
Cn1c(COc2ccccc2)nnc1SCCN1CCOCC1	none
COc1ccc(C(=O)/C=C/C(=O)N(CC(=O)NCCC(C)C)Cc2cccs2)c(O)c1	MARV entry inh 21µM, Lassa entry inh inconclusive, FMDV antiviral 3.5µM, HCMV inh -100, HCV inhibitor 11µM
Cc1ccc(-c2csc(-c3cc4c([nH]c3=O)CC(c3ccccc3)CC4=O)n2)cc1 (stereo not drawn)	none (no result: HCV inhibitor, SARS PLP yeast)
Cc1occc1C(=O)N/N=C/c1c(O)ccc2ccccc12	MARV entry inh 3.5µM, Lassa entry inh inconclusive, HCMV inh -101, HCV inhibitor inconclusive
O=C(Cc1ccc(Cl)cc1Cl)Nc1ccncc1	FMDV antiviral inconclusive, HCMV inh -66, HCV inhibitor 8.9µM
Cn1cccc1/C=N\NC(=O)c1cncc(Br)c1	MARV entry inh inconclusive, HCMV inh inconclusive
Cc1cc(N(CCCl)CCCl)ccc1C=NNC(=O)c1cccnc1	MARV entry inh inconclusive, Lassa entry inh inconclusive, HCMV inh inconclusive, HCV inhibitor inconclusive (no result: SARS PLP yeast)
O=C(Nc1c(Cl)cccc1Cl)c1cccc2c1C(=O)N(C1CCCCC1)C2	none (no result: HCV inhibitor, SARS PLP yeast)
Cn1nnnc1N=N/C(=N/Nc1ccccc1)c1ccccc1	MARV entry inh 1µM, Lassa entry inh inconclusive, HCMV inh -86, HCV inhibitor 4µM
Cc1ccc(-n2c(/C=C/c3ccc4c(c3)OCO4)nc3ccccc3c2=O)cc1	MARV entry inh inconclusive, HCMV inh -102 (no result: FMDV antiviral)
N#Cc1ccccc1NC(=O)CSc1nnc(-c2ccccc2)n1-c1ccccc1	MARV entry inh inconclusive, Lassa entry inh inconclusive, FMDV antiviral inconclusive, HCMV inh inconclusive
Cn1cnnc1SCC(=O)Nc1ccc(C#N)cc1	none (no result: HCV inhibitor, SARS PLP yeast)
COc1ccc(CCNc2nc(SCc3ccccc3Cl)nc3ccccc23)cc1OC	none (no result: MARV entry inh, HCV inhibitor, SARS PLP yeast)
Cc1cc(OCC(=O)Nc2ccncc2)cc(C)c1Cl	HCMV inh -64, HCV inhibitor 13µM (no result: MARV entry inh, Lassa entry inh)
COc1ccc(OC)c(S(=O)(=O)N/N=C\c2c[nH]c3ccccc23)c1	Lassa entry inh inconclusive, HCV inhibitor 11µM
COc1cc(=O)n2c(c1C(=O)NCc1ccco1)CCN(Cc1ccc3ccccc3c1)CC2	none (no result: MARV entry inh, Lassa entry inh, HCMV inh, HCV inhibitor, SARS PLP yeast)
O=C(Nc1ccc(Br)c2ccccc12)c1ccc2ccccc2c1O	FMDV antiviral inconclusive, HCMV inh -100, HCV inhibitor inconclusive (no result: MARV entry inh, Lassa entry inh)
CCC(C)n1c(C)nc2c(c1=O)c1nc3ccccc3nc1n2CCC1=CCCCC1 (stereo not drawn)	HCMV inh -88
CCCc1nn(C)c(C(=O)Nc2cccc(C)c2)c1Cl	Lassa entry inh inconclusive
O=C(N/N=C\c1c(O)ccc2ccccc12)c1cncc(Br)c1	MARV entry inh inconclusive, Lassa entry inh inconclusive, HCMV inh -100, HCV inhibitor inconclusive, SARS PLP yeast inconclusive
Cc1cnc(NC(=O)COc2ccccc2Cl)s1	MARV entry inh 2.3µM, Lassa entry inh 1.8µM, FMDV antiviral 10µM
Cc1ccc(NC(=O)CSc2nc3c(c(=O)[nH]2)CCC3)cc1Cl	MARV entry inh inconclusive (no result: HCV inhibitor, SARS PLP yeast)
CC(C)c1nnc(NC(=O)CC(C)c2ccccc2)s1 (stereo not drawn)	none
Cc1ccccc1OCCSc1nc2ccc(NC(=O)c3cccs3)cc2s1	FMDV antiviral inconclusive (no result: HCV inhibitor, SARS PLP yeast)
COc1ccc(OC)c([C@H]2/C(=C(\O)c3ccccc3)C(=O)C(=O)N2Cc2ccco2)c1	none (no result: Lassa entry inh, FMDV antiviral, HCMV inh, HCV inhibitor, SARS PLP yeast)
CCOc1ccccc1N(CC)C(=O)c1cc2c(=O)[nH]c3ccc(C)cc3c2s1	none (no result: Lassa entry inh, HCV inhibitor, SARS PLP yeast)
